The text below walks through data of PubChem BioAssay AID686979 (National Center for Advancing Translational Sciences (NCATS), 2013).

Hit rate of the full screen: of about 420,000 compounds, about 50,000 (12%) were called active. Inconclusive results (about 26%) are left out. Only a selection was taken, and actives are over-represented in it overall. Unmarked numbers belong to inactive results. Calls follow the shape of the dose curve; as a rule, active = well fitted inhibition curve with a large enough effect; inconclusive = small, poorly fitted or top-dose-only effect; inactive = flat fitted curve, though single readings scatter.
% is scaled to controls: 0 for no effect and ±100 for the full control effect; potency is read from the fitted curve at half-maximal effect.

A short description of this assay: qHTS for Inhibitors of human tyrosyl-DNA phosphodiesterase 1 (TDP1): qHTS in cells in presence of CPT. Also: nearly all actives have a fitted effect of over 55% in size. To be noted: chicken DT40 Tdp1-/-;hTDP1 cells + 20 nM CPT, ATP luminescence, 48 h; series mostly up to 46.2 µM; activity change, negative = growth inhibition: at the top concentration. A digest of the protocol:
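Chicken DT40 Tdp1-/- cells complemented with human TDP1, 400 cells/well, exposed to compounds plus 20 nM camptothecin for at least 48 h at 37 C; viability read as ATP content by CellTiter-Glo luminescence.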
Background: qHTS replaces the single test concentration by a dilution series.
Take `O=C(Cc1ccccc1)NCc1ccc(F)cc1`: the “activity change, negative = growth inhibition” value was -7.47%.

With `C=C(Br)Cn1c(CCCC)nc2ccccc21`, the Potency is 18.4 µM (active).

In the case of `CCCN(CCC)S(=O)(=O)c1ccc(C(=O)Nc2sc3c(c2C(=O)OC)CCN(CC)C3)cc1`, the Potency is 16.4 µM (active).

On to `COc1ccc2[nH]c3c(=O)n(Cc4ccco4)cnc3c2c1`, for which the “activity change, negative = growth inhibition” value is -2.12%.

On to `COc1ccc(Cc2nc3ccc(C(=O)NCc4ccccc4Cl)cc3o2)cc1`, for which the Potency was 16.4 µM (active).

As for `O=C1OC(C(=O)Nc2cccc(Br)c2)Cc2ccccc21` (stereo unspecified), the “activity change, negative = growth inhibition” value was 8.89%.

As for `Cc1ccc(/C=N/NC(=O)C(NC(=O)c2ccccc2)c2n[nH]c(=O)c3ccccc23)cc1` (stereo unspecified), the “activity change, negative = growth inhibition” value was -11.4%.

For `Cc1ccccc1NC(=O)NCC1CCN(Cc2cccc(Cl)c2)CC1`, the “activity change, negative = growth inhibition” value is 7.35%.

Regarding `Cc1ccc(SCCC(=O)OCC(=O)Nc2ncc(Cl)cc2Cl)cc1`, the “activity change, negative = growth inhibition” value is -22.8%.

As for `Cc1ccccc1CNC(=O)CCCn1nc(C)c2sc3ccccc3c2c1=O`, the Potency is 18.4 µM (active).

For the compound `O=C(Cn1nc(C(=O)O)c2ccccc2c1=O)Nc1ccc(F)cc1`, the “activity change, negative = growth inhibition” value was -16.6%.

For the compound `C=CCOc1c(Br)cc(/C=N\n2nnnc2N)cc1OC`, the “activity change, negative = growth inhibition” value is -8.22%.

Regarding `CCOC(=O)c1[nH]ncc1CN1CCCC(C(=O)c2ccc(OC)cc2C)C1` (stereo unspecified), the “activity change, negative = growth inhibition” value is 9.78%.

With `CC(=O)NC1=NN(C(C)=O)C(C)(CCS(=O)(=O)c2ccc(Cl)c(Cl)c2)S1` (stereo unspecified), the “activity change, negative = growth inhibition” value was 13%.

Consider `Cc1cc(C)c(NC(=O)C[N+](C)(C)CC(O)COc2cccc3ccccc23)c(C)c1` (stereo unspecified), for which the Potency was 18.4 µM (active).

As to `COc1ccc(-c2cn(-c3ccc(C)cc3)c(=O)n2CC(=O)Nc2ccc(OC)c(OC)c2)cc1`, the “activity change, negative = growth inhibition” value was -7.15%.

For the compound `Cc1cc(Br)ccc1NC(=S)NC1CCCC1`, the “activity change, negative = growth inhibition” value is -25.2%.

With `CN(C(=O)c1ccc(NC(=O)Cc2cccc(NC(=O)C3CCN(C(=O)c4ccccc4)CC3)c2)cc1)C1CC1`, the “activity change, negative = growth inhibition” value was -1.06%.

Regarding `CCOc1ccc(NC(=O)CSc2nncn2C)cc1`, the “activity change, negative = growth inhibition” value is 0.635%.

In the case of `COc1cccc(CNC(=O)c2ccc3c(c2)sc2nc(-c4cccc(OC)c4)cn23)c1`, the Potency was 6.51 µM (active).

Regarding `NC(=O)C(Cc1ccccc1)NC(=O)C12CC3CC(CC(C3)C1)C2` (stereo unspecified), the “activity change, negative = growth inhibition” value was -17.9%.

`Cn1c(Cc2cccs2)nnc1SCC(=O)Nc1ccccc1`: the “activity change, negative = growth inhibition” value was -14.6%.

Take `O=C(NCc1cccnc1)c1cc(S(=O)(=O)N2CCOCC2)c(Cl)cc1Cl`: the “activity change, negative = growth inhibition” value is 4.04%.

Consider `COc1ccc(OC)c(CNC(=O)C2CCCN(c3nc4ccccc4o3)C2)c1` (stereo unspecified), for which the “activity change, negative = growth inhibition” value is -4.53%.

As to `O=C1OCCC1=COCCCCOC=C1CCOC1=O`, the “activity change, negative = growth inhibition” value is -10.4%.

With `CCC(C(=O)NC1CCCC1)N(C(=O)Cn1nnc(-c2ccc(C)o2)n1)c1ccc(OC)c(OC)c1` (stereo unspecified), the “activity change, negative = growth inhibition” value is 4.9%.

As to `Cc1cc2cc(CNC(=O)c3cccs3)ccc2[nH]1`, the “activity change, negative = growth inhibition” value is -0.633%.

For `CSCC[C@H](NC(=O)OC(C)(C)C)C(=O)N/N=C/c1cc2ccc(C)cc2nc1Cl`, the “activity change, negative = growth inhibition” value is -28.8%.

As to `O=C(NNC(=O)c1ccccc1O)c1ccccc1O`, the Potency was 5.17 µM (active).

`CC1CCCC(C)N1C(=O)CSc1nnnn1C1CCCC1` (stereo unspecified): the “activity change, negative = growth inhibition” value is -3.92%.

Turning to `O=c1[nH]cnc(O)c1C(c1ccc(F)cc1)c1c(O)nc[nH]c1=O`, the “activity change, negative = growth inhibition” value is 6.39%.

As for `COc1ccccc1N1CCN(C(=O)c2cc(=O)c3cc(C)ccc3o2)CC1`, the Potency is 14.6 µM (active).

Take `CCS(=O)(=O)Nc1cc(C(=O)OC)ccc1C(=O)OC`: the “activity change, negative = growth inhibition” value is -16.4%.

For `CCOC(=O)COn1c(=O)c(-c2ccc(OCC)cc2)[n+]([O-])c2ccccc21`, the “activity change, negative = growth inhibition” value was -16.7%.

`CCOc1cc(C)c(Cl)cc1S(=O)(=O)n1nnc2ccccc21`: the “activity change, negative = growth inhibition” value is -14.4%.

Turning to `CSc1ccccc1NC(=O)Cc1ccc(Br)cc1`, the “activity change, negative = growth inhibition” value was -16.6%.

Turning to `Brc1ccc(-c2n(-c3ccccn3)c3ccccc3[n+]2-c2ccccn2)cc1`, the Potency was 18.4 µM (active).

For `CNC(=O)C[C@H]1C(=O)N(Cc2ccccc2)C[C@@H]1CSC`, the “activity change, negative = growth inhibition” value was -20.4%.

For `COc1cc2ccccc2cc1C(=O)Nc1ccccc1C`, the “activity change, negative = growth inhibition” value was -16.1%.

On to `NS(=O)(=O)c1ccc(-c2ccc(/C=C3\SC(=O)NC3=O)o2)cc1`, for which the “activity change, negative = growth inhibition” value is -26.6%.

In the case of `COc1ccccc1C1C(C(N)=O)=C(C)Nc2nc(CCCO)nn21` (stereo unspecified), the “activity change, negative = growth inhibition” value is -0.304%.

Turning to `CCN1CCN(C(=O)C2CCN(S(=O)(=O)c3cc(Cl)ccc3Cl)CC2)CC1`, the “activity change, negative = growth inhibition” value was 3.59%.

On to `O=C(CN1C(=O)C2C3C=CC(C3)C2C1=O)NCC1COc2ccccc2O1` (stereo unspecified), for which the “activity change, negative = growth inhibition” value is 2.17%.

Regarding `CSc1nc(-c2ccc(F)cc2)nc2c1Cc1c(CO)cnc(C)c1O2`, the “activity change, negative = growth inhibition” value was 7.44%.

`Cc1c(NC(=O)Nc2cccc([N+](=O)[O-])c2)c(=O)n(-c2ccccc2)n1C`: the “activity change, negative = growth inhibition” value was 17.6%.

In the case of `COc1cccc(-n2c(=O)c3c(C)c(C(=O)N(C)C)sc3n(Cc3cccc(C)c3)c2=O)c1`, the “activity change, negative = growth inhibition” value is -18.9%.

`CCOc1ccc(C2CC(=O)c3c([nH]c(C(=O)OCc4ccccc4)c3C)C2)cc1` (stereo unspecified): the Potency was 13 µM (active).

As to `COc1ccc(NC(=O)CCS(=O)(=O)c2cc3c(cc2Cl)NC(=O)CO3)cc1OC`, the “activity change, negative = growth inhibition” value was -12.9%.

As for `Cc1ccccc1NC(=O)NNC(=O)OC(C)(C)C`, the “activity change, negative = growth inhibition” value is 11.6%.

On to `Cc1ccccc1N1CC(C(=O)Nc2nnc(SCCC3OCCO3)s2)CC1=O` (stereo unspecified), for which the “activity change, negative = growth inhibition” value was -1%.

With `CN1CCN(C(=O)c2ccccc2NC(=O)COc2ccccc2Cl)CC1`, the “activity change, negative = growth inhibition” value is -15.8%.
